Reference: PubChem BioAssay
Active and inactive are the calls of the source.

What was measured:
Albumin (Bos taurus) = Albumin (Bos taurus) (UniProt P02769); assay: compounds binding labelled BSA control protein – biochemical, small-molecule microarray, Alexa647 label, 635/667 nm fluorescence, artefact control for SMM control protein annotation, profiling panel (AID 1118); settings: BSA-A647 binding, fluorescence 635 nm, higher = more signal;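 note: score merges 667 nm emission intensity and signal-to-noise per printed compound spot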
Sequence of Albumin (Bos taurus) (P02769 whole entry, looked up): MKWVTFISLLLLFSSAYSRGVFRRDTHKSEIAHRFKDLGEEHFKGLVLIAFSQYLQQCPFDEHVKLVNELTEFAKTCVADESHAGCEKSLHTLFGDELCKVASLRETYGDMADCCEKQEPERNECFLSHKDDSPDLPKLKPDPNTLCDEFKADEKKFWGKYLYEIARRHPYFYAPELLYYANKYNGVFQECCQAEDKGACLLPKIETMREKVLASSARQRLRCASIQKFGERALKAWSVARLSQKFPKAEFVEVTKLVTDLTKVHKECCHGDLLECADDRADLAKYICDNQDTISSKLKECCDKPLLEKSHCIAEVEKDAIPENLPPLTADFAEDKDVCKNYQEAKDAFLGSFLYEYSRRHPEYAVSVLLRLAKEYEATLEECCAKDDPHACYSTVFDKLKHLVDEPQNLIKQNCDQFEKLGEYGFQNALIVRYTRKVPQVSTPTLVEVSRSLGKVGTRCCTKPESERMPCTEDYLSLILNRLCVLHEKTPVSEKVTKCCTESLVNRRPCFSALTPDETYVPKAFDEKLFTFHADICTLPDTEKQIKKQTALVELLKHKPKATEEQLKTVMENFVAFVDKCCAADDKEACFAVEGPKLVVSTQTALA

[1] = probe aXIP binding to arrayed compounds – biochemical, NeuroSMM set, 635/667 nm fluorescence, primary screen (AID 1119); settings: small-molecule microarray, higher = more signal, called active from +8 up or from −8 down;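 note: probe is the protein aXip251-270 applied at 1 µg/mL to compound-printed slides; binding of probe to printed compounds measured as 667 nm fluorescence plus signal to noise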
[2] = probe aNOTCH3 binding on compound microarray – biochemical, small-molecule microarray, 635/667 nm fluorescence, primary screen (AID 1120); settings: higher = more signal;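 note: probe is a biotin-tagged antibody raised against NOTCH3 rather than NOTCH3 protein; score merges spot fluorescence near 667 nm with spot signal to noise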
[3] = probe aNOTCH2 binding on compound microarray – biochemical, small-molecule microarray, 635/667 nm fluorescence, primary screen (AID 1121); settings: higher = more signal;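 note: score merges feature fluorescence read at 667 nm with its signal to noise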
[4] = target: Carbonic anhydrase 2 (Homo sapiens) (UniProt P00918); assay: compounds binding carbonic anhydrase 2 – biochemical, small-molecule microarray, Alexa647-labelled CAII, profiling panel (AID 1122); settings: CAII-A647 binding fluorescence, higher = more signal
[5] = COS7 lysate on small-molecule microarray, probe aHis, 635 nm (AID 1123); settings: COS7 cell lysate, fluorescence, higher = more signal;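 note: z-score combines 667nm fluorescence intensity with signal-to-noise per printed compound spot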
[6] = probe aLAP1 signal on lysate-treated microarray – cell lysate, small-molecule microarray, COS7 lysate, primary screen (AID 1124); settings: probe aLAP1, fluorescence, higher = more signal;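 note: lysate comes from COS7 cells expressing LAP1 and is applied at 0.3 µg/mL; score merges spot fluorescence near 667 nm with signal-to-noise over triplicate slides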
Sam68 (KHDRBS1) = assay: compounds binding KHDRBS1 protein – biochemical, small-molecule microarray, 635 nm fluorescence, primary screen (AID 1125); settings: higher = more signal;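 note: score merges 667 nm channel intensity with signal to noise over triplicate slides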
[7] = system: Chordin-like protein 2 (CHRDL2); assay: compounds binding chordin-like 2 – biochemical, small-molecule microarray, 635 nm fluorescence, primary screen (AID 1126); settings: fluorescence 635 nm, higher = more signal;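 note: printed compound slides probed with Chrdl2 protein at 4 µg/mL for 1 h at 4 C; score merges 667 nm emission intensity with signal to noise over three replicate slides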
[8] = target: Concanavalin-A (Canavalia ensiformis) (UniProt P02866); assay: compounds binding concanavalin A lectin – biochemical, small-molecule microarray, Alexa647 label, 635 nm, artefact control for SMM control protein annotation, primary screen (AID 1127); settings: ConA-A647 binding fluorescence, higher = more signal;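 note: z combines 667 nm emission intensity with signal-to-noise across three replicate slides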
Sequence of Concanavalin-A (Canavalia ensiformis) (P02866 whole entry, looked up): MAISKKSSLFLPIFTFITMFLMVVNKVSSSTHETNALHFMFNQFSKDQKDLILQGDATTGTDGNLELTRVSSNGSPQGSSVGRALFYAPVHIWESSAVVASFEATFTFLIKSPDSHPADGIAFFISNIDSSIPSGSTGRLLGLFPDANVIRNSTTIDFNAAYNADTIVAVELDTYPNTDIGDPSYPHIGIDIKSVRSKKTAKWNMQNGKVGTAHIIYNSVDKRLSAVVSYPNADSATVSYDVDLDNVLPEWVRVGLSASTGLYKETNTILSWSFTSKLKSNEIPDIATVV

SMILES | composite z-score (Albumin (Bos taurus)) | composite Z-score [1] | composite z-score [2] | composite z-score [3] | composite z-score [4] | composite z-score [5] | composite z-score [6] | composite z-score (Sam68 (KHDRBS1)) | composite z-score [7] | composite z-score [8]
COCCOC(=O)N1C(=O)[C@@]2(c3cc(C#Cc4ccc(OC)cc4)ccc31)[C@H](C(N)=O)[C@H]1C(=O)O[C@H](c3ccccc3)[C@H](c3ccccc3)N1[C@@H]2c1ccc(O)cc1 | -1.62 | 0.0064 (inactive) | 0.319 | -0.0125 | 0.0424 | -0.304 | 0.0413 | -0.986 | -1.71 | -1.67
COCCn1c(C(=O)N(C)C)cc2c1C[C@H]1CN(C(=O)c3ccccc3)[C@@](Cc3ccc(F)cc3)(C(=O)OC)[C@@H]21 | 0.985 | 0.916 (inactive) | 0.073 | 0.197 | 0.859 | 2.02 | -0.0593 | 0.459 | 0.194 | 0.787
O=C(N1CCCCC1)[C@]1(CCS(=O)(=O)c2ccccc2)N=C(c2ccc(OCCCO)cc2)O[C@@H]1c1ccccc1 | 0.431 | 1.77 (inactive) | 0.381 | 0.0161 | 0.639 | 2.08 | 0.165 | 1.27 | -0.457 | 1.18
CS(=O)(=O)CCOC(=O)C1=CC(c2ccc(CO)cc2)=CC(c2cccs2)N(Cc2cccc(OC(F)(F)F)c2)C=C1C(=O)OCCS(C)(=O)=O (stereo not given) | 0.735 | -0.0662 (inactive) | 0.152 | -0.0259 | 0.664 | 1.68 | 0.442 | 1.13 | 0.217 | 0.911
COCC1=C([C@H](O)CCc2ccccc2)[C@H](CO)[C@@H]2C(=O)N(Cc3ccccc3)C(=O)[C@@H]2C1 | -0.103 | 0.0653 (inactive) | -0.0456 | -0.129 | -0.0186 | 0.0949 | -0.102 | -0.0322 | 0.422 | 0.0998
CN(C)CCCC[C@@H]1NC(=O)[C@@H]2C[C@H](C(=O)NCCCCCN)[C@H](c3ccc(O)cc3)N2C1=O | 0.932 | 0.351 (inactive) | 0.0229 | -0.0478 | 0.462 | 0.984 | 0.443 | 1 | -1.76 | 1.1
O=C1C2C=CC(C(O)c3cccc4ccccc34)N(n3cnnc3)C2C(=O)N1Cc1ccccc1 (stereo not given) | -0.0146 | -0.415 (inactive) | 1.28 | 0.747 | 0.754 | 0.434 | 0.544 | -0.131 | 0.166 | 0.0912
CC(C)C(O)C1C=CC2C(=O)N(C)C(=O)C2N1N1CCCCC1 (stereo not given) | 0.867 | 0.875 (inactive) | 0.143 | 0.0994 | 0.773 | 2.2 | 0.111 | 0.832 | 0.117 | 0.657
C[C@]1(C(=O)NCC(F)(F)F)c2ccccc2C(=O)N(Cc2cc(F)cc(C(F)(F)F)c2)[C@H]1c1ccc(CO)cc1 | -0.385 | -0.191 (inactive) | -0.198 | -0.135 | 0.694 | 2.18 | 0.87 | 1.11 | -0.115 | 0.247
COCCOC(=O)N1C(=O)[C@@]2(c3cc(C#CCC(C(=O)OC)C(=O)OC)ccc31)[C@H](c1ccc(OCCO)cc1)N1[C@H](c3ccccc3)[C@H](c3ccccc3)OC(=O)[C@H]1[C@@H]2C(=O)NC[C@H](O)c1ccccc1 | 0.599 | -0.33 (inactive) | 0.272 | -0.132 | 0.563 | 2.42 | 0.41 | 1.32 | 0.45 | 1.01
CO[C@H]1O[C@H](CO)[C@@H](OC(=O)Nc2ccc(C(F)(F)F)cc2)[C@H](OC(=O)Nc2ccccc2)[C@@H]1OC(=O)Nc1ccccc1 | 0.533 | 0.291 (inactive) | 0.217 | 0.0405 | 0.527 | 2.31 | -0.0098 | 1.29 | -0.28 | 1.16
O=C1C[C@@](C(=O)O)(c2ccc([N+](=O)[O-])cc2)[C@@H](c2ccc(CO)cc2I)N1CC12CC3CC(CC(C3)C1)C2 | 0.776 | 0.235 (inactive) | -0.132 | 0.0808 | 0.64 | 1.63 | 0.945 | 0.993 | -1.42 | 1.09
CC(c1ccccc1)C(O)C1C=CC2C(=O)N(c3ccccc3)C(=O)C2N1Nc1ccccc1F (stereo not given) | 0.687 | 0.0197 (inactive) | 0.0522 | -0.0483 | 0.697 | 2.21 | 0.504 | 1.17 | -0.474 | 0.77
Cc1ccc(S[C@]2(C(=O)NCCCN(C)C)CC(=O)N(C(C)C)[C@@H]2c2ccc(CO)cc2I)cc1 | 0.746 | -0.181 (inactive) | -0.004 | -0.127 | 0.721 | 1.23 | 0.693 | 0.271 | -0.0376 | 0.257
O=C1[C@H]2C=C(Br)[C@H](C[C@@H]2OCCOCCO)[C@@]12CO2 | -0.335 | -0.0482 (inactive) | -0.105 | -0.0418 | -0.122 | -0.146 | 0.669 | 0.421 | 0.169 | 0.393
O=[N+]([O-])c1ccc(C[n+]2ccc(CCCO)cc2)o1 | 0.766 | -0.138 (inactive) | 0.277 | 0.0655 | 0.82 | 1.82 | 0.313 | 0.916 | 0.793 | 1.09
[N-]=[N+]=Nc1ccccc1C[C@]1(C(=O)N2CCCCC2)N=C(c2ccc(OCCCO)cc2)O[C@H]1c1ccccc1N=[N+]=[N-] | 0.94 | 0.121 (inactive) | 0.311 | 0.252 | 0.623 | 2.91 | 1.17 | 1.29 | -0.292 | 0.979
C=CCOC(=O)[C@H]1[C@@H]2C(=O)O[C@@H](c3ccccc3)[C@@H](c3ccccc3)N2[C@@H](c2ccc(OCCOC(=O)[C@@H]3C[C@@H]4C(=O)NCC(=O)N4[C@@H]3c3ccc(O)cc3)cc2)[C@]12C(=O)Nc1ccc(I)cc12 | 0.733 | 1.05 (inactive) | 0.0435 | -0.0583 | 0.647 | 1.71 | 0.888 | 1.3 | 1.09 | 1.14
COC(=O)[C@@]1(Cc2ccc(F)cc2)[C@H]2c3cc(C(=O)N(C)C)n(CCCNc4ccc(C(F)(F)F)cc4Cl)c3C[C@H]2CN1C(=O)c1ccccc1 | 1.03 | -0.214 (inactive) | 0.568 | 0.116 | 0.778 | 2.87 | 0.12 | 1.3 | -0.841 | 1.17
NC(=O)NCC#Cc1ccc2c(c1)[C@]1(C(=O)N2)[C@H](C(=O)NC[C@H](O)c2ccccc2)[C@H]2C(=O)O[C@H](c3ccccc3)[C@H](c3ccccc3)N2[C@@H]1c1ccccc1OCCO | 0.308 | 0.15 (inactive) | -0.0003 | -0.164 | 0.539 | 1.54 | 0.564 | 0.854 | -0.769 | 0.913
C=CCCN(CC#C[C@H]1Oc2ccccc2S(=O)(=O)N2CCC[C@@H]12)S(=O)(=O)c1ccc(C)cc1 | 0.0985 | 0.671 (inactive) | 0.0311 | -0.102 | 0.208 | 0.273 | 0.758 | 0.215 | 0.607 | -0.464
COc1ccccc1CN1C(=O)c2ccccc2[C@](Cc2ccccc2I)(C(=O)NC2CC2)[C@@H]1c1ccc(CO)cc1 | 0.0506 | 0.0161 (inactive) | -0.0208 | -0.0878 | 0.548 | 2.11 | 0.524 | 1.32 | 0.245 | 1.14
CC(C)C[C@@H]1NC(=O)[C@@H]2C[C@H](C(=O)NCCCCN(C)C)[C@H](c3ccc(O)cc3)N2C1=O | -0.0836 | 0.0699 (inactive) | -0.236 | -0.124 | 0.335 | 0.732 | 0.148 | 0.225 | -0.631 | -0.0663
NC(=O)[C@@]1(CCS(=O)(=O)c2ccccc2)N=C(c2ccc(OCCCO)cc2)O[C@H]1c1ccccc1 | 0.737 | -0.0775 (inactive) | 0.0793 | -0.0531 | 0.801 | 2.86 | 0.821 | 1.2 | -1.12 | 1.14
COC(=O)c1c2oc(c1C(=O)OC)C(=O)N[C@H](Cc1ccccc1)Cn1nncc1C1(CCCCC1)NC(=O)N[C@H](CO)CC2 | -0.399 | 0.699 (inactive) | -0.143 | -0.192 | 0.163 | 0.388 | -0.0073 | 0.702 | 0.419 | 0.0053
COc1c(C)cc(-c2cc3c(c(-c4ccccc4)n2)[Si](C(C)C)(C(C)C)O[C@H]3c2ccccc2)cc1C | -0.102 | -0.322 (inactive) | -0.0343 | -0.154 | -0.0516 | 0.0732 | -0.325 | 0.111 | 0.613 | 0.124
